PubChem BioAssay (Tox21)
Records with an inconclusive call do not appear. Active and inactive are the calls of the source. Unless noted, calls follow the shape of the dose curve; as a rule, active = well fitted curve in the direction sought with a large enough effect in the repeat runs; inconclusive = weak or mixed curves; inactive = no such curve, though single readings can be large; an effect the other way counts as inactive or inconclusive. Where a SMILES comes first, the peptide text is derived from it. [ ]: non-standard residue; d: D form. pGlu = O=C1CC[C@@H](C(=O)O)N1

Legend:
[1] = target: Estrogen receptor beta (Homo sapiens) (UniProt Q92731); experiment: qHTS assay to identify small molecule antagonists of the estrogen receptor beta (ER-beta) signaling pathway (AID 1259378; active = well fitted inhibition curve with a large enough effect in the signal ratio in the repeat runs, not every such curve was filed as active; the % refers to the signal ratio)
Chain of Estrogen receptor beta (Homo sapiens) (Q92731 whole entry, looked up): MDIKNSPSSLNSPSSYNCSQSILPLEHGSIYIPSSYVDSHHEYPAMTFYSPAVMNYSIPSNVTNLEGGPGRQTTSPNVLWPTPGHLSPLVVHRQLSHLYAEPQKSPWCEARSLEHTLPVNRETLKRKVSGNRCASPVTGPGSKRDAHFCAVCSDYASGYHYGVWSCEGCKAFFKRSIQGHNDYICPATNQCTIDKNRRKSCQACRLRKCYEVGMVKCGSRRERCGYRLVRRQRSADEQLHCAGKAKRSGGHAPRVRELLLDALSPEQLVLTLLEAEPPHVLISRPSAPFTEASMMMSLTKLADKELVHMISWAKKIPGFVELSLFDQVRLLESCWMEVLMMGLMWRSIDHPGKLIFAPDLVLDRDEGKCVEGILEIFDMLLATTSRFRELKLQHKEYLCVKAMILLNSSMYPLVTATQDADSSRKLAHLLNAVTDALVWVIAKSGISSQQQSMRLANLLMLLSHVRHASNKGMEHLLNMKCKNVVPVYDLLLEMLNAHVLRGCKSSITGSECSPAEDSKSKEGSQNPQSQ
Procedure, shortened: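 ER-beta-UAS-bla HEK293T cells in 2% charcoal-stripped FBS medium treated with compound plus 1nM final 17-beta-estradiol for 16 hr at 37C. Beta-lactamase reporter read by FRET substrate fluorescence after 2 hours at room temperature.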

[2] = qHTS assay to identify small molecule agonists of the androgen receptor (AR) signaling pathway in the presence of an antagonist - cell viability counter screen (AID 1259379);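 also: MDA-kb2 human breast cancer cells carrying an MMTV luciferase reporter; series mostly up to about 92 µM; nearly all actives have a fitted effect of over 25% in size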
Procedure, shortened: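 Nilutamide-containing (3.0uM final) MDA-kb2 cultures, 3,000 cells/well, were treated with compounds across 15 concentrations. After 16 hr at 37C with no CO2, cell viability was determined by CellTiter-Fluor fluorescence in the luciferase assay wells.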

[3] = qHTS assay to identify small molecule agonists of the estrogen receptor beta (ER-beta) signaling pathway - cell viability counter screen (AID 1259380); also: nearly all actives have a fitted effect of over 30% in size
Procedure, shortened: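 Steps: plate ER-beta-UAS-bla HEK293T cells, rest 6 hr; add compounds in DMSO; incubate 16 hr at 37C, 5% CO2; add FRET substrate 2 hr; add CellTiter-Glo, wait 30 min at room temperature; read luminescence.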

[4] = qHTS assay to identify small molecule antagonists of the estrogen receptor beta (ER-beta) signaling pathway - cell viability counter screen (AID 1259382); also: series mostly up to about 92 µM; nearly all actives have a fitted effect of over 55% in size
Procedure, shortened: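 Viability is scored by CellTiter-Glo luminescence (30 min, room temperature) in ER-beta-UAS-bla HEK293T wells already read for reporter fluorescence. Compound exposure lasts 16 hr at 37C alongside 1nM 17-beta-estradiol in charcoal-stripped serum medium.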

[5] = target: Estrogen receptor (Homo sapiens) (UniProt P03372); experiment: qHTS assay to identify small molecule agonists of the estrogen receptor alpha (ER-alpha) signaling pathway in the presence of an antagonist (AID 1259383; calls by dose curve; also: top concentration of the series differs between compounds; nearly all actives have a fitted effect of over 15% in size)
Chain of Estrogen receptor (Homo sapiens) (P03372 whole entry, looked up): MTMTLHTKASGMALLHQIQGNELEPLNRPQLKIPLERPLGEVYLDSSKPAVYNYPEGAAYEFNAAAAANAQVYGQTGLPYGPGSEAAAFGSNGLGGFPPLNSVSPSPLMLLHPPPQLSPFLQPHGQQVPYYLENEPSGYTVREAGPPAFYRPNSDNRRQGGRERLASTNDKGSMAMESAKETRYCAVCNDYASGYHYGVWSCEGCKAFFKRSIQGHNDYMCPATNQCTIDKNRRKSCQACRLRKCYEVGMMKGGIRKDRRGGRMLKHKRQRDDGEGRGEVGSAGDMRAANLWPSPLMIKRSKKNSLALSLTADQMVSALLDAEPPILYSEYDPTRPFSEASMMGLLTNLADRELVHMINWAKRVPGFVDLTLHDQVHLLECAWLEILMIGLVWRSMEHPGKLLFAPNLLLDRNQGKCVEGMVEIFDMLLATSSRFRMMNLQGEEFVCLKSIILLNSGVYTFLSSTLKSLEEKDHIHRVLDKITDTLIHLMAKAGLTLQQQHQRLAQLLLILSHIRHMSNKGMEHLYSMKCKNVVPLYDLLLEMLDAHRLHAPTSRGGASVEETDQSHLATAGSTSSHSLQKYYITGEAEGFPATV
Procedure, shortened: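 Readout was ERE-driven luciferase luminescence in VM7Luc4E2 cells, which express full-length ER-alpha endogenously. Compounds were tested at 15 concentrations for 22hr alongside 10.0nM ICI-182,780 (final concentration).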

[6] = qHTS assay to identify small molecule agonists or antagonists of the thyroid stimulating hormone receptor (TSHR) signaling pathway - wild type cell line counter screen (AID 1259384; calls by dose curve)
Procedure, shortened: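 Wild-type Hek293 cells, 800/well, 18 h at 37C, then compound with Ro20-1724 for 30 min RT. cAMP by HTRF (cAMP-d2/anti-cAMP cryptate), 1 h RT, fluorescence read. 15 concentrations, triplicates.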

[7] = target: Thyrotropin receptor (Homo sapiens) (UniProt P16473); experiment: qHTS assay to identify small molecule antagonists of the thyroid stimulating hormone receptor (TSHR) signaling pathway (AID 1259385; calls by dose curve; also: nearly all actives have a fitted effect of over 20% in size)
Chain of Thyrotropin receptor (Homo sapiens) (P16473 whole entry, looked up): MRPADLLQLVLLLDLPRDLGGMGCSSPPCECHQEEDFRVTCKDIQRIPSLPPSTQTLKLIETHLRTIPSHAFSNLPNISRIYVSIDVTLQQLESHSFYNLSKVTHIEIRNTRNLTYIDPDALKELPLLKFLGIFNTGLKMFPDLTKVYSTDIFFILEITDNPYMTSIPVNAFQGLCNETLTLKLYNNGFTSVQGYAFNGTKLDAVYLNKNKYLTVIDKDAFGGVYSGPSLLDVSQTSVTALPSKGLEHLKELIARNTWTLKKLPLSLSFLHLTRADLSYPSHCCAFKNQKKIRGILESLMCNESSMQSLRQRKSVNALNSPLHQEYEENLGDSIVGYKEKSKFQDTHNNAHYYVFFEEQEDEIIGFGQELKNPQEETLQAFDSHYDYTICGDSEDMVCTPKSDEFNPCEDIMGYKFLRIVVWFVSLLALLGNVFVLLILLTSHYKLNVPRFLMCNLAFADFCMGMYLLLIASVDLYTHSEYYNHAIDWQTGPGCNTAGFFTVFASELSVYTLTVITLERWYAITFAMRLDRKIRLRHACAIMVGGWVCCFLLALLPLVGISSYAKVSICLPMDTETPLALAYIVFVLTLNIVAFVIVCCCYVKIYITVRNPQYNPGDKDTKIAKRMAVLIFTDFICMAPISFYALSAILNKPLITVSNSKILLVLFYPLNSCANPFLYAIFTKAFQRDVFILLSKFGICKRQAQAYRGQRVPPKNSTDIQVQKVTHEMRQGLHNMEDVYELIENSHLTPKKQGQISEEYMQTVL
Procedure, shortened: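 TSHR-HEK293 cells (800/well) plated 18 h, then compounds with Ro20-1724 and TSH at 1.5 ng/mL final, 30 min at room temperature. cAMP quantified by HTRF (cAMP-d2/anti-cAMP-cryptate, 1 h); 15 concentrations in triplicate.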

[8] = qHTS assay to identify small molecule agonists of the estrogen receptor alpha (ER-alpha) signaling pathway in the presence of an antagonist - cell viability counter screen (AID 1259386);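 also: series mostly up to about 92 µM; cells exposed to compounds for 22 h at 37 °C before the viability read; nearly all actives have a fitted effect of over 30% in size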
Procedure, shortened: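 In this counter screen, compound effects on VM7Luc4E2 viability were tested in the presence of the antagonist ICI-182,780 at 10.0nM final. Compounds were dosed at 15 concentrations, exposure lasted 22hr, and the CellTiter-Fluor signal was read.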

[9] = target: Androgen receptor (Homo sapiens) (UniProt P10275); experiment: qHTS assay to identify small molecule agonists of the androgen receptor (AR) signaling pathway in the presence of an antagonist (AID 1259381; calls by dose curve; also: nearly all actives have a fitted effect of over 15% in size)
Chain of Androgen receptor (Homo sapiens) (P10275 whole entry, looked up): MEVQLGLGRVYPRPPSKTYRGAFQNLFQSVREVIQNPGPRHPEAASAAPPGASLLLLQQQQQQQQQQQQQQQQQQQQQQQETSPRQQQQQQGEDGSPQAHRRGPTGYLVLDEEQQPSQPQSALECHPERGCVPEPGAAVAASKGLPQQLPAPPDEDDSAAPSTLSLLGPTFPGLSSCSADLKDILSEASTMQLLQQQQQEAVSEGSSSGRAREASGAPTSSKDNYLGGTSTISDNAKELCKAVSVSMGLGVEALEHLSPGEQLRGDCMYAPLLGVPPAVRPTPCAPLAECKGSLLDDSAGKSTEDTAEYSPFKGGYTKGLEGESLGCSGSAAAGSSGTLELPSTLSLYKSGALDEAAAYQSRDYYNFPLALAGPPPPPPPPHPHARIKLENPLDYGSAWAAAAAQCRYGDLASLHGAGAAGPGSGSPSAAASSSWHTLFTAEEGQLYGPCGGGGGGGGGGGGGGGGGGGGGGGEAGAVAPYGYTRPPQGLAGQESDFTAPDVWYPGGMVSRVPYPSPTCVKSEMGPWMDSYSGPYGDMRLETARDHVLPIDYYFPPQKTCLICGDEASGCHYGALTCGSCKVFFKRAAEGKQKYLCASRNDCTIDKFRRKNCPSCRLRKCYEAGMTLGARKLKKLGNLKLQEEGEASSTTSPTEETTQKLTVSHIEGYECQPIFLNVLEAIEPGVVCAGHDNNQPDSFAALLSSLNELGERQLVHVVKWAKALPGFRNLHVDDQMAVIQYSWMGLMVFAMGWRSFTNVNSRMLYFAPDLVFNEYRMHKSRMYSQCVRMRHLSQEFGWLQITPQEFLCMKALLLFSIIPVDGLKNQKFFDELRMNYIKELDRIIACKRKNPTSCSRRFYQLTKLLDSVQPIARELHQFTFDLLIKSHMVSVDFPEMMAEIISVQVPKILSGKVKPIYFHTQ
Procedure, shortened: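 Reporter-gene luminescence from MDA-kb2 cells exposed 16hr at 37C (0% CO2) to 15-point compound titrations with 3.0uM final nilutamide as AR antagonist.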

[10] = target: Progesterone receptor (Homo sapiens) (UniProt P06401); experiment: qHTS assay to identify small molecule agonists of the progesterone receptor (PR) signaling pathway (AID 1346784; calls by dose curve; also: nearly all actives have a fitted effect of over 30% in size)
Chain of Progesterone receptor (Homo sapiens) (P06401 whole entry, looked up): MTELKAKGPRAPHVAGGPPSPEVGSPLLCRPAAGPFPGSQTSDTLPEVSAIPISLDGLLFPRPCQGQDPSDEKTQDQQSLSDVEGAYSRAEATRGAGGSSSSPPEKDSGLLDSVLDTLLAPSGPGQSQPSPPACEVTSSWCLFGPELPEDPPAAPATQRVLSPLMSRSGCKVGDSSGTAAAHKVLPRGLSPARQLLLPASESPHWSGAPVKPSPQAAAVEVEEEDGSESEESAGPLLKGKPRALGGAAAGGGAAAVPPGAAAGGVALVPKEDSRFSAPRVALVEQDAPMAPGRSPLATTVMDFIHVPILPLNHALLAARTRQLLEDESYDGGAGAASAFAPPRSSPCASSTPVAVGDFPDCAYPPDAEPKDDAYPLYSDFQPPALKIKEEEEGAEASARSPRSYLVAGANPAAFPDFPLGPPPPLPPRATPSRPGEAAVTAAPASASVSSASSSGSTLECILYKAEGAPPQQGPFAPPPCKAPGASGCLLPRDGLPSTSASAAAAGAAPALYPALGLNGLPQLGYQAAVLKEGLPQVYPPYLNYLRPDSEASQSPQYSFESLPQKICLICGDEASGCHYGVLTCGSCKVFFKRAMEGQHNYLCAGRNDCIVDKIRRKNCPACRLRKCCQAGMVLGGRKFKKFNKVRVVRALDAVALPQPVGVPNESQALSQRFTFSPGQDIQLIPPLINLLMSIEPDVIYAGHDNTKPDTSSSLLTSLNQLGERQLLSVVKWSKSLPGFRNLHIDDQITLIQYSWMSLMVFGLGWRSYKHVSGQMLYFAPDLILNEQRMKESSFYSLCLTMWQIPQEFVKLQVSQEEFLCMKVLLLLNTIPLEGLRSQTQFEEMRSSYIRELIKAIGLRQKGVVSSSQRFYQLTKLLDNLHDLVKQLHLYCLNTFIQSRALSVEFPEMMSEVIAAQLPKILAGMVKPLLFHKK
Procedure, shortened: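 Reporter assay, GripTite PR-UAS-bla HEK 293T cells: 16 hr exposure to DMSO-dissolved compounds at 37C, 5% CO2, in steroid-depleted (2% charcoal-stripped FBS) medium; beta-lactamase measured by FRET fluorescence.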
% is scaled to controls: 0 for no effect and ±100 for the full control effect.

CCCCCCCCCCOc1cc2c(=O)c(C(=O)OCC)c[nH]c2cc1OCC
inactive: activity, negative = inhibition [1] 11.6% [at 8.39 µM] | activity change, negative = cytotoxicity [2] 0.727% [at 8.39 µM] | activity change, negative = cytotoxicity [3] 7.19% [at 8.39 µM] | activity change, negative = cytotoxicity [4] 5.47% [at 8.39 µM] | activation [5] 0.417% [at 8.39 µM] | cAMP activity change [6] -4.45% [at 8.39 µM] | activity change, negative = inhibition [7] 0.172% [at 8.39 µM] | activity change, negative = cytotoxicity [8] -3.47% [at 8.39 µM]

Cc1ccc(-c2ccccc2C#N)cc1
inactive: Potency [1] | Potency [2] | Potency [3] | Potency [9] | outcome [4] | outcome [5] | outcome [6] | outcome [7] | Potency [8] | Potency [10]

CCOC(=O)C(=O)CCCCCCl
inactive: Potency [1] | Potency [2] | Potency [3] | Potency [9] | outcome [4] | outcome [5] | outcome [6] | outcome [7] | Potency [8] | Potency [10]

CCCO[Si](OCCC)(OCCC)OCCC
inactive: Potency [1] | Potency [2] | Potency [3] | outcome [4] | outcome [5] | outcome [6] | outcome [7] | Potency [8]

C[N+](C)(CCOc1ccccc1)Cc1cccs1
inactive: Potency [1] | Potency [2] | Potency [3] | Potency [9] | outcome [4] | outcome [6] | outcome [7] | Potency [8]

CC(=O)N1C[C@H](O)C[C@H]1C(=O)O
inactive: Potency [1] | Potency [2] | Potency [3] | Potency [9] | outcome [4] | outcome [5] | outcome [6] | outcome [7] | Potency [8] | Potency [10]

CC[N+](CC)(CC)CCOc1cccc(OCC[N+](CC)(CC)CC)c1OCC[N+](CC)(CC)CC
inactive: Potency [1] | Potency [2] | Potency [3] | Potency [9] | outcome [4] | outcome [6] | outcome [7] | Potency [8] | Potency [10]

COC(=O)Nc1ccc(Cl)c(Cl)c1
inactive: Potency [1] | Potency [2] | Potency [3] | Potency [9] | outcome [4] | outcome [6] | outcome [7] | Potency [8] | Potency [10]

C=COCC1CCC(COC=C)CC1 (configuration not stated)
inactive: Potency [1] | Potency [2] | Potency [3] | outcome [4] | outcome [5] | outcome [6] | outcome [7] | Potency [8]

N[C@H](C(=O)O)[C@@H](O)c1ccc(O)c(O)c1
inactive: Potency [1] | Potency [2] | Potency [3] | outcome [4] | outcome [5] | outcome [6] | outcome [7] | Potency [8]

CCCCCCC1CCC(=O)O1 (configuration not stated)
inactive: Potency [1] | Potency [2] | Potency [3] | outcome [4] | outcome [5] | outcome [6] | outcome [7] | Potency [8] | Potency [10]

Cc1ccc(C(=O)c2ccccc2)cc1
inactive: Potency [1] | Potency [2] | Potency [3] | Potency [9] | outcome [4] | outcome [5] | outcome [6] | outcome [7] | Potency [8] | Potency [10]

CC(=O)NC(=O)c1ccccc1O
inactive: Potency [1] | Potency [2] | Potency [3] | outcome [4] | outcome [5] | outcome [6] | outcome [7] | Potency [8]

CCN[C@H]1C[C@H](C)S(=O)(=O)c2sc(S(N)(=O)=O)cc21
inactive: Potency [1] | Potency [2] | Potency [3] | outcome [4] | outcome [5] | outcome [6] | outcome [7] | Potency [8]

CCCCc1ccc2c(n1)[C@@H](c1ccc(OC)cc1C[C@H](C)C(=O)O)[C@H](C(=O)O)[C@H]2c1ccc2c(c1)OCO2
inactive: Potency [1] | Potency [2] | Potency [3] | outcome [4] | outcome [5] | outcome [6] | outcome [7] | Potency [8]

CCOC(=O)C1=NOC(c2ccccc2)(c2ccccc2)C1
inactive: Potency [1] | Potency [2] | Potency [3] | outcome [4] | outcome [5] | outcome [6] | outcome [7] | Potency [8] | Potency [10]

C=CC(=O)OCCCl
inactive: Potency [1] | Potency [2] | Potency [3] | outcome [4] | outcome [5] | outcome [6] | outcome [7] | Potency [8] | Potency [10]

CCOCC(C)O (configuration not stated)
inactive: Potency [1] | Potency [2] | Potency [3] | outcome [4] | outcome [5] | outcome [6] | outcome [7] | Potency [8] | Potency [10]

C=CCOCC(O)CO (configuration not stated)
inactive: Potency [1] | Potency [2] | Potency [3] | outcome [4] | outcome [5] | outcome [6] | outcome [7] | Potency [8] | Potency [10]

CCNC(=O)[C@@H]1CCCN1C(=O)[C@H](CCCN=C(N)N)NC(=O)[C@H](CC(C)C)NC(=O)CNC(=O)[C@H](Cc1ccc(O)cc1)NC(=O)[C@H](CO)NC(=O)[C@H](Cc1c[nH]c2ccccc12)NC(=O)[C@H](Cc1cnc[nH]1)NC(=O)[C@@H]1CCC(=O)N1 ([pGlu]HWSYGLRP-NHEt)
inactive: Potency [1] | Potency [2] | Potency [3] | outcome [4] | outcome [5] | outcome [6] | outcome [7] | Potency [8] | Potency [10]

Cc1nc(C2CCCCC2)c(-c2ccc(S(N)(=O)=O)c(F)c2)o1
inactive: Potency [1] | Potency [2] | Potency [3] | outcome [4] | outcome [5] | outcome [6] | outcome [7] | Potency [8] | Potency [10]

[O-][n+]1cccc(CO)c1
inactive: Potency [1] | Potency [2] | Potency [3] | outcome [4] | outcome [5] | outcome [6] | outcome [7] | Potency [8] | Potency [10]

CCCCCC(=O)OCCc1ccccc1
inactive: Potency [1] | Potency [2] | Potency [3] | outcome [4] | outcome [5] | outcome [6] | Potency [8] | Potency [10]
